Data on 12 compounds can be found in PubChem BioAssay (NCI).

The panel holds about 83,000 compounds, 20% with a hit somewhere; the sample as a whole holds those more often.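 Each cell line was grown in a 96-well plate and treated with one concentration of compound for 48 hours. Values below 10 were considered active.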 Unmarked numbers belong to inactive results. Activity calls are given as the source filed them.

Test systems include HCT-15 colon; HT29 colon; SNB-75 CNS; SNB-19 CNS; U251 CNS; PC-3 prostate; SK-MEL-5 melanoma; UACC-62 melanoma; LOX IMVI melanoma; SK-MEL-28 melanoma.
What all share (assay): NCI-60 one-dose screen, 48 h (100 = growth as untreated, 0 = no growth, -100 = all killed)
Holding throughout (settings): 10 µM

Consider `CCCCc1oc2ccccc2c1C(=O)c1cc(I)c(OCCN(CC)CC)c(I)c1`, for which the growth was -50.5% (active) in the assay on HCT-15 colon; -61.2% (active) in the assay with HT29 colon; 12.5% with SNB-75 CNS; -60.6% (active) in the assay with SNB-19 CNS; -86.3% (active) with U251 CNS; -8.07% (active) with PC-3 prostate. The growth with SK-MEL-5 melanoma was -100% (active); in the assay with UACC-62 melanoma, -86.8% (active); with LOX IMVI melanoma it was -88.7% (active); with SK-MEL-28 melanoma, -87.8% (active).
On to `COc1ccc(/C=C2\CCCC3C2=Nc2ccccc2NC3c2ccc(OC)cc2)cc1` (stereo not given), for which the growth was 93.9% in the assay with HCT-15 colon; 74.8% in the assay with HT29 colon; 101% with SNB-75 CNS; 92% in the assay with SNB-19 CNS; 80.9% in the assay with U251 CNS; 86.9% in the assay on PC-3 prostate. In addition, the growth is 88.5% in the assay on SK-MEL-5 melanoma, 68% in the assay on UACC-62 melanoma, 57.4% in the assay with LOX IMVI melanoma and 98.3% with SK-MEL-28 melanoma.
As to `O=C(Nc1nc(-c2ccccc2)nc2c1sc(=S)n2-c1ccccc1)C(F)(F)F`, the growth in the assay on HCT-15 colon was 88.4%; in the assay with HT29 colon it was 94.8%; in the assay on SNB-75 CNS it was 96.5%; in the assay on SNB-19 CNS, 105%; in the assay with U251 CNS, 90.6%; with PC-3 prostate it was 79.5%. The growth in the assay with SK-MEL-5 melanoma was 90.4%; with UACC-62 melanoma, 86%; in the assay on LOX IMVI melanoma it was 84.4%; in the assay on SK-MEL-28 melanoma it was 104%.
On to `Cc1[nH]c2ccccc2c1/C=N/Nc1ncnc2sc3c(c12)CCN(CC(=O)OC(C)(C)C)C3`, for which the growth with HCT-15 colon was 30.1%; in the assay on HT29 colon, 41.8%; in the assay on SNB-75 CNS it was 63.4%; with SNB-19 CNS, 93.3%; with U251 CNS it was 78.2%; in the assay with PC-3 prostate, 69.2%. The growth in the assay with SK-MEL-5 melanoma is 60.8%; with UACC-62 melanoma, 81.9%; in the assay with LOX IMVI melanoma, 83.6%; in the assay with SK-MEL-28 melanoma it was 80.7%.
Turning to `C[C@]12CCC3c4ccc(O)cc4C[C@@H](CCCCCCCCCS(=O)CCCC(F)(F)C(F)(F)F)C3C1CC[C@@H]2O` (stereo not given in full), the growth was 71.6% in the assay on HCT-15 colon; 72.1% in the assay with HT29 colon; 64.4% with SNB-75 CNS; 89.8% in the assay with SNB-19 CNS; 68.3% in the assay on U251 CNS; 52.5% with PC-3 prostate. Further, the growth in the assay on SK-MEL-5 melanoma was 76%; with UACC-62 melanoma, 83.3%; in the assay with LOX IMVI melanoma it was 90.1%; in the assay on SK-MEL-28 melanoma, 97.1%.
Regarding `Cc1ccc(Cl)cc1NC(=O)CCl`, the growth in the assay on HCT-15 colon was 67.2%; in the assay on HT29 colon, 82.9%; in the assay with SNB-75 CNS, 85.6%; with SNB-19 CNS it was 82.2%; in the assay with U251 CNS, 67.5%; with PC-3 prostate it was 81.2%. Moreover, the growth in the assay with SK-MEL-5 melanoma is 58.1%; with UACC-62 melanoma, 66.3%; in the assay on LOX IMVI melanoma, 42.2%; with SK-MEL-28 melanoma, 98.5%.
Take `COc1ccc(/C=C2\CCCC3=C2NC(N)=NC3c2ccc(OC)cc2)cc1` (stereo not given): the growth in the assay on HCT-15 colon is 92.9%; with HT29 colon, 93.2%; in the assay with SNB-75 CNS, 87.4%; with SNB-19 CNS, 92.1%; in the assay on U251 CNS, 90.6%; in the assay with PC-3 prostate it was 86.7%. The growth in the assay with SK-MEL-5 melanoma is 56.2%; with UACC-62 melanoma it was 68%; in the assay on LOX IMVI melanoma, 73.6%; in the assay with SK-MEL-28 melanoma, 98.5%.
Consider `C=C(C)[C@@H]1CC[C@]2(COCCC#N)CC[C@]3(C)[C@H](CC[C@@H]4[C@@]5(C)Cc6c([nH]c7ccccc67)C(C)(C)[C@@H]5CC[C@]43C)[C@@H]12`, for which the growth was 102% in the assay with HCT-15 colon; 89.7% in the assay on HT29 colon; 90.9% in the assay on SNB-75 CNS; 99.1% in the assay with SNB-19 CNS; 102% in the assay on U251 CNS; 92.9% with PC-3 prostate. The growth in the assay with SK-MEL-5 melanoma is 98.2%; in the assay with UACC-62 melanoma, 105%; with LOX IMVI melanoma, 92.1%; in the assay on SK-MEL-28 melanoma, 100%.
Consider `O=C(CSc1nccc(Nc2cccc3ccccc23)n1)c1ccc(Cl)cc1`, for which the growth in the assay on HCT-15 colon was 101%; with HT29 colon it was 86.9%; in the assay with SNB-75 CNS it was 88%; in the assay on SNB-19 CNS, 89.3%; in the assay with U251 CNS, 96.1%; with PC-3 prostate, 83.9%. Further, the growth with SK-MEL-5 melanoma was 98.3%; in the assay with UACC-62 melanoma it was 70.2%; in the assay on LOX IMVI melanoma, 77.6%; in the assay with SK-MEL-28 melanoma, 106%.
For `NC(N)=N/N=C(\c1ccccc1)C(O)c1ccccc1` (stereo not given), the growth with HCT-15 colon was 111%; in the assay on HT29 colon it was 92.3%; in the assay on SNB-75 CNS, 93.7%; with SNB-19 CNS, 95.3%; in the assay with U251 CNS, 106%; with PC-3 prostate, 94.6%. Further, the growth with SK-MEL-5 melanoma is 103%; in the assay with UACC-62 melanoma, 94.6%; in the assay on LOX IMVI melanoma, 94.2%; with SK-MEL-28 melanoma, 107%.
With `COc1ccc(Cl)cc1Nc1nc(C(F)(F)F)ccc1C(=O)N/N=C/c1cc(OC)c(OC)c(OC)c1`, the growth with HCT-15 colon was 23.7%; in the assay on HT29 colon, 32%; in the assay with SNB-75 CNS, 32.6%; with SNB-19 CNS, 38.9%; in the assay with U251 CNS it was 16.3%; in the assay with PC-3 prostate, 6.2% (active). The growth with SK-MEL-5 melanoma is 18.8%; with UACC-62 melanoma, -48% (active); with LOX IMVI melanoma, -61.5% (active); with SK-MEL-28 melanoma, 30.2%.
For `Nc1ccn(Cc2nnc(CCC(=O)c3nc4ccccc4[nH]3)o2)c(=O)n1`, the growth in the assay on HCT-15 colon is 89.2%; in the assay on HT29 colon, 89.5%; in the assay on SNB-75 CNS, 67.5%; in the assay with SNB-19 CNS, 91%; in the assay with U251 CNS it was 85.6%; with PC-3 prostate it was 77%. The growth in the assay on SK-MEL-5 melanoma is 68.9%; in the assay on UACC-62 melanoma, 66.2%; in the assay with LOX IMVI melanoma, 53.9%; in the assay on SK-MEL-28 melanoma it was 104%.
